GSH bead fluor: GSH bead compound fluorescence profile; AID 1776; 190,000 compounds, 0.25% hits; GSH beads flow cytometry, compound fluorescence 488/530 nm; stronger effect = higher value; fluorescence (KMESF) at 10 µM; in the data active = fluorescence above about 89;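 note: glutathione beads carrying GST-tagged Bcl family fusion proteins plus one bare bead set; values are compound well signal with DMSO vehicle wells as background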
RGS4-Gao reg: human RGS4-Galphao interaction regulation; P09471; Multiplexed bead flow cytometry, RGS4-Galphao binding; actives lie on both sides; binding response (% of control), % at 10 µM; 220,000 compounds, 0.33% hits; in the data active = binding response below about 49% or above about 150%; inactive = in between;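 note: fluorescent Galphao activated with aluminum fluoride binding bead-coupled RGS4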
Target sequence (P09471 whole entry, looked up): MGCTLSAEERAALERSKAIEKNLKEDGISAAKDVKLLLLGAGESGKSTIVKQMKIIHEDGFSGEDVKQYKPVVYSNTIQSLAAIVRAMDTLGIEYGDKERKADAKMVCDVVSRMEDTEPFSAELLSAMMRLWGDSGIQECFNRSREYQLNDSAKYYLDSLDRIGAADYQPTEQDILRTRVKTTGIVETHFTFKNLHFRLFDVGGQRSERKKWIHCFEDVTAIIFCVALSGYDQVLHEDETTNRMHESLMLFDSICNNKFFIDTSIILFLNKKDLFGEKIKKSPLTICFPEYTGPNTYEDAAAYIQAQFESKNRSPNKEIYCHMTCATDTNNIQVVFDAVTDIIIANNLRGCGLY
Avidin fluor: compound fluoresces at 488/530 nm on avidin beads; compound fluorescence 488/530 nm, flow cytometry; stronger effect = higher value; fluorescence (KMESF) at 10 µM; 220,000 compounds, 0.38% hits; AID 1775; in the data active = fluorescence above about 47
RGS8-Gao reg: human RGS8-Galphao interaction regulation; P09471; multiplexed bead flow cytometry, RGS8-Galphao binding; actives lie on both sides; response (percent of control binding), % at 10 µM; 220,000 compounds, 0.34% hits; in the data active = response below about 60% or above about 140%; inactive = in between;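 note: Galphao activated as the GDP aluminium fluoride complex binding bead-coupled RGS8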
RGS7-Gao: human RGS7-Galphao interaction regulation; P09471; Multiplexed bead flow cytometry, RGS7-Galphao binding; actives lie on both sides; binding response (% of control), % at 10 µM; 220,000 compounds, 0.35% hits; AID 1439; in the data active = binding response below about 49% or above about 150%; inconclusive = no clear call, values can overlap the other calls; inactive = in between;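 note: fluorescent Galphao held in activated GDP-AlF4 state binding bead-coupled RGS7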
RGS16-Gao: modulates binding between human RGS16 and Galphao; O15492+P09471; bead-based flow cytometry RGS16-Galphao binding, fluorescence; actives lie on both sides; binding response (% of control), % at 10 µM; 220,000 compounds, 0.38% hits; AID 1441;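 note: Galphao activated by GDP with aluminum fluoride before binding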
Target sequence (O15492 whole entry, looked up): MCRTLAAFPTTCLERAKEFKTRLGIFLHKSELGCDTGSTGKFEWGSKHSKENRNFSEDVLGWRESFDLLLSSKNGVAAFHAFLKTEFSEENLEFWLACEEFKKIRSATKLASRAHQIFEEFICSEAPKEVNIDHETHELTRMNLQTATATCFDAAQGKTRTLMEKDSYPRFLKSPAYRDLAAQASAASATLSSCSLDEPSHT
Target sequence (P09471 whole entry, looked up): as the sequence (P09471 whole entry, looked up) above
RGS-Gao: RGS4-Galphao interaction regulator (human). multiplexed bead flow cytometry, RGS–Galpha-o binding. shares compounds with RGS16-Gao. 1,600 compounds, 99% hits. AID 1504. RGS4–Galpha-o binding response, % at 10 µM;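 note: fluorescently labeled Galpha-o bound to GDP with aluminium fluoride binding biotinylated RGS beads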
Biotin-avidin: counter-screen: compounds disrupting biotin binding to avidin beads; shares compounds with RGS16-Gao; streptavidin beads, fluorescein-biotin binding, flow cytometry; inhibition, % at 10 µM; 1,700 tested, under 10 active; AID 1783;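 active = inhibition above 50%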;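 note: median green fluorescence of gated singlet beads compared with DMSO control wells; 0% = DMSO wells and 100% = complete loss of bead fluorescence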
RGS8-Gao confirm: confirmation of regulators of human RGS8-Galphao interaction; shares compounds with RGS16-Gao; bead-based flow cytometry RGS8-Galphao binding, fluorescence; actives lie on both sides; binding response (% of control), % at 10 µM; 1,700 compounds, 3% hits; AID 1836; in the data active = binding response below about 72% or above about 130%; inactive = in between;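 note: Galphao activated as GDP AlF4 complex before binding bead RGS8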
RGS7-Gao single: RGS7-Galphao interaction regulation, single point confirmation | 1,700 compounds, 7.8% hits | bead-based flow cytometry RGS7-Galphao binding; actives lie on both sides | AID 1837 | response (percent of control binding), % at 10 µM | shares compounds with RGS16-Gao; in the data active = response below about 75% or above about 130%; inactive = in between;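 note: fluorescent Galphao activated with GDP and aluminum fluoride binding bead-coupled RGS7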
RGS16-Gao conf: confirmation of regulators of human RGS16-Galphao interaction; 1,700 compounds, 4% hits; shares compounds with RGS16-Gao; response (% of control binding), % at 10 µM; AID 1838; bead-based flow cytometry, RGS16-Galphao binding; actives lie on both sides; in the data active = response below about 74% or above about 130%; inactive = in between;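 note: Galphao activated as the GDP aluminium fluoride complex binding bead-coupled RGS16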
RGS4-Gao confirm: confirmation of regulators of human RGS4-Galphao interaction. shares compounds with RGS16-Gao. RGS4-Galphao binding, multiplexed bead flow cytometry; actives lie on both sides. binding response (% of control), % at 10 µM. 1,700 compounds, 4% hits. AID 1840; in the data active = binding response below about 74% or above about 130%; inactive = in between
RGS19-Gao conf: confirmation of regulators of human RGS19-Galphao interaction; response (percent of control binding), % at 10 µM; shares compounds with RGS16-Gao; bead-based flow cytometry RGS19-Galphao binding; actives lie on both sides; AID 1841; 1,700 compounds, 5% hits; in the data active = response below about 50% or above about 160%; inactive = in between;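 note: 100% = no compound control and 0% = blank background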
Active calls of the source: *; i = inactive; ? = inconclusive; . = no result given; [ ] = remark or other dose. A selection: hits, their analogues and other compounds. The true share with any hit is near 1.2%. Unless noted, the rule behind the calls is not given here.

SMILES	GSH bead fluor	RGS4-Gao reg	Avidin fluor	RGS8-Gao reg	RGS7-Gao	RGS16-Gao	RGS-Gao	Biotin-avidin	RGS8-Gao confirm	RGS7-Gao single	RGS16-Gao conf	RGS4-Gao confirm	RGS19-Gao conf
O=C(CCn1nnc2ccccc21)N1CCN(c2ccccc2)CC1	43	.	.	.	.	.	.	0.0	102.2	106.1	101.9	102.1	101.9
COC(=O)c1c(C)[nH]c(-c2csc(N)n2)c1C	11	98.3	19	101.7	100.2	101.7	.	.	.	.	.	.	.
Cc1c(Br)c(=O)oc2c(Br)c(O)c(O)cc12	6	51.6	1	41.7*	53.2	16.4*	51.6*	-0.6	92.7	92.5	91.8	90.5	87.3
COc1ccc(-n2ncc(C(=O)N3CCN(c4ccc(F)cc4)CC3)c2C)cc1	.	98.6	7	100.7	?	104.2	.	.	.	.	.	.	.
O=C(CN1CCN(Cc2ccccc2F)C1=O)NCCc1ccc(Cl)cc1	27	106.7	60*	100.0	158.7*[activator]	102.4	106.7*	-0.6	99.7	102.5	99.1	98.2	99.5
COc1ccc(N2CCN(C(CNC(=O)OCc3ccccc3)c3ccco3)CC2)cc1 (stereo unspecified)	17	104.2	13	124.5	106.1	188.7*[activator]	104.2*	2.7	102.6	98.7	101.4	100.2	97.9
Cn1c(SCC(=O)NCCN2C(=O)CSC2=O)nnc1-c1ccccc1	9	123.8	138*	107.2	213.4*[activator]	129.6	123.8*	-0.8	103.2	105.3	103.0	103.8	103.0
CCCCCNCc1ccc(OCc2ccc(Cl)nc2)c(OC)c1	10	116.1	25	132.0	124.9	265.6*[activator]	116.1*	-1.7	101.8	94.9	102.7	100.9	112.7
CC(C)COc1ccc(C/C(N)=N/n2cnnc2)cc1	22	96.3	7	101.2	100.1	104.5	.	.	.	.	.	.	.
Cc1ccccc1S(=O)(=O)NCc1ccc(N2CCN(C)CC2)cc1	.	105.1	6	103.1	?	121.6	.	.	.	.	.	.	.
Cn1cnnc1SCC(=O)Nc1c(F)cc(F)cc1Br	41	.	.	.	.	.	.	1.2	102.2	97.4	100.9	100.7	96.5
CCN(CC)C1=CC2=CC(=C(C#N)C#N)CCC2CC1 (stereo unspecified)	18	165.0*[activator]	42	109.2	141.6	168.2	.	3.0	103.0	166.8*[activator]	124.7	129.5*[activator]	362.9*[activator]
O=c1ccc2cc(O)c(O)cc2o1	19	56.8	3	59.3*	57.6	37.6	56.8*	2.0	94.5	91.1	91.0	89.5	86.4
CCC(CC)NC(=O)c1cccc([N+](=O)[O-])c1C	10	115.8	5	137.9	113.5	237.2*[activator]	115.8*	-0.1	100.8	100.2	99.3	98.4	98.7
CN(Cc1cn(C)nc1-c1ccccc1F)CC1CCN(Cc2ccccc2)CC1	.	96.8	4	100.4	?	100.2	.	.	.	.	.	.	.
O=C(/C=C/c1ccco1)NCc1ccc(F)cc1	20	105.2	10	100.5	100.2	102.0	.	.	.	.	.	.	.
Nc1ccc(-c2nc3ccc(N)cc3o2)cc1	7	50.5	0	47.0*	1.9*	40.0	50.5*	0.2	106.4	105.1	107.5	103.3	105.1
Cc1cc(NC(=O)CCCOc2ccc(Cl)cc2Cl)no1	23	141.9	5	167.0*[activator]	131.4	i	141.9*	.	.	.	.	.	.
CN(C)CCNC(=O)c1ccc2c(c1)N(Cc1ccc(F)cc1)CCS2	23	44.3*	0	60.0*	61.8	7.0	.	0.6	100.8	96.3	98.3	101.0	86.4
Cc1cccc(C)c1OCCN1C(=O)NC(C)(c2ccccc2)C1=O (stereo unspecified)	12	110.5	6	109.0	105.3	103.6	.	.	.	.	.	.	.
O=C(NNC(=O)c1cccs1)c1ccc([N+](=O)[O-])cc1	9	107.8	20	102.3	106.5	111.5	.	.	.	.	.	.	.
COc1ccccc1NC(=O)C1=C(C)NC(=O)NC1c1cc(C)cs1 (stereo unspecified)	27	201.5*[activator]	11	166.9*[activator]	189.0*[activator]	165.4	.	1.9	98.8	95.1	95.8	98.6	88.2
COc1cc(NC(=O)COC(=O)C=C(C)C)c(C)cc1[N+](=O)[O-]	20	92.2	9	94.5	?	94.8	.	.	.	.	.	.	.
N#CC(C#N)=C1C=C2C=C(N3CCCCC3)CCC2CC1 (stereo unspecified)	99*	161.5*[activator]	84*	109.9	186.1*[activator]	172.9	.	1.4	104.8	136.8*[activator]	116.8	120.3	190.5*[activator]
O=C(O)CCC(=O)Nc1sc2c(c1C(=O)Nc1cccc3ccccc13)CCCCC2	13	192.6*[activator]	2	173.5*[activator]	190.5*[activator]	286.3	.	0.0	98.3	101.3	100.1	100.6	101.8
SMILES	GSH bead fluor	RGS4-Gao reg	Avidin fluor	RGS8-Gao reg	RGS7-Gao	RGS16-Gao	RGS-Gao	Biotin-avidin	RGS8-Gao confirm	RGS7-Gao single	RGS16-Gao conf	RGS4-Gao confirm	RGS19-Gao conf
CCCc1cc(=O)[nH]c(SCC(=O)c2ccc3c(c2)NC(=O)CO3)n1	.	387.0*[activator]	179*	150.5*[activator]	?	342.4*[activator]	.	-0.8	99.1	83.9	91.7	87.9	77.8
CCCc1cc(=O)oc2c3c(c4c(c12)OC(C)(C)C=C4)OC(C)C(C)C3O (stereo unspecified)	.	-6.7*	0	10.2*	?	-5.8*	.	-1.8	107.2	110.7	108.3	110.0	112.4
Cc1ccc(S(=O)(=O)Nc2ccccc2C=Nc2cccc(C)c2C)cc1	11	93.2	6	100.1	93.2	105.6	.	.	.	.	.	.	.
C=CCn1c(CCNC(=O)c2ccccc2F)nnc1SCc1nc2ccccc2c(=O)[nH]1	35	100.1	13	98.1	99.7	99.2	.	.	.	.	.	.	.
CC1=NN(C(C#N)c2ccc(F)cc2)C(C)(C)C1 (stereo unspecified)	16	49.8*	4	57.9*	43.6*	45.1	.	-0.1	104.2	110.8	106.7	109.2	102.7
c1cnc(-c2noc(CN3CCN(C4CCCC4)CC3)n2)cn1	14	102.2	10	102.8	104.3	108.1	.	.	.	.	.	.	.

Screens: PubChem BioAssay, NMMLSC
